The structures appear in SMILES notation. Results filed as inconclusive are left out. More than one record can exist for a structure, and the calls need not agree. Activity calls are given as the source filed them. How the source made its calls: active means hit-call score of the fitted dose curve at least 0.9, where 1 is the maximum; inconclusive means response in the unintended direction; inactive means score below 0.9.

Sequence of rat Monoamine Oxidase, MAO-B, Central (MAOBC), Maob (gene 25750) (P19643 whole entry, looked up): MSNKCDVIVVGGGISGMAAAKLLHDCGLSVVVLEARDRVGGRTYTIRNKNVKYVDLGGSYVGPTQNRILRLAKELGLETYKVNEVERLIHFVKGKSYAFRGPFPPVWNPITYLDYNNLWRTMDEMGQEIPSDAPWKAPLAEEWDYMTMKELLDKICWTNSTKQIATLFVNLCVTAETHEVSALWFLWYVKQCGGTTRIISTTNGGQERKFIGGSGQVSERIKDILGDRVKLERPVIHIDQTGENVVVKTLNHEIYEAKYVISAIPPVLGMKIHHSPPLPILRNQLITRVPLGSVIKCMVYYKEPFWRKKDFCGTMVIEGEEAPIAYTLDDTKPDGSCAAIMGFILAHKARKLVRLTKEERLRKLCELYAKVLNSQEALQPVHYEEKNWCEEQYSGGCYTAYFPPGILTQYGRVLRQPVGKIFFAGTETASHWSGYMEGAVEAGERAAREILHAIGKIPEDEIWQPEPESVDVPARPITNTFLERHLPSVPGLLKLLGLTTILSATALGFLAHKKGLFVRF

The target in this test is rat Monoamine Oxidase, MAO-B, Central (MAOBC), Maob (gene 25750) (UniProt P19643). Nature of the test: NVS_ENZ_rMAOBC: NovaScreen (NVS) Enzymatic Assay for rat Monoamine Oxidase, MAO-B, Central (MAOBC) (AID 2283238). On the procedure:
NVS_ENZ_rMAOBC is a biochemical, single-readout assay that uses extracted gene-proteins from Rat brain in a tissue-based cell-free assay. Measurements were taken 1.17 hours after chemical dosing in a 96-well plate.NVS_ENZ_rMAOBC is one of one assay component(s) measured or calculated from the NVS_ENZ_rMAOBC assay. It is designed to make measurements of enzyme activity, a form of enzyme reporter, as detected with scintillation counting signals by Lysate-based radiodetection technology.Data from the assay component NVS_ENZ_rMAOBC was analyzed into 1 assay endpoint. This assay endpoint, NVS_ENZ_rMAOBC, was analyzed in the positive analysis fitting direction relative to DMSO as the negative control and baseline of activity. Using a type of enzyme reporter, loss-of-signal activity can be used to understand changes in the enzymatic activity as they relate to the gene Maob. Furthermore, this assay endpoint can be referred to as a primary readout, because this assay has produced multiple assay endpoints where this one serves a enzymatic activity function. To generalize the intended target to other relatable targets, this assay endpoint is annotated to the oxidoreductase intended target family, where the subfamily is monoamine oxidase.
Binding assays used specific radioligands (tritiated, iodinated) with non-radioactive competitive displacement ligands in agonist or antagonist protocols (as indicated) and various reference compounds and inhibitors to titrate specific binding to receptors and transporters. Most enzyme assays (CYPs, kinases, phosphatases, proteases, HDACs) used recombinant protein and specific substrates (fluorescence mostly, some colorimetric and radioactive) and inhibitors, followed by a biochemical separation of substrate and product. All assays for the biochemical HTS were initially run in duplicate at a single concentration (10 uM for CYP450 assays and 25 uM for all others). Assay-chemical combinations meeting a pre-defined threshold (e.g., 30% inhibition and other criteria defined below) were then run in singleton concentration-response format with maximum concentration of 20 uM for CYPs and 50 uM for all others. Each assay was run with positive and negative controls, and concurrent controls on every plate. The follow-up (secondary) screen tested active chemical-pairs in concentration series, as well as a few additional assays not tested in the primary screen, some selected negative inactives, and several cases re-run in the concentration series for confirmatory purposes.
For `Cc1oc(-c2ccccc2)nc1CCOc1ccc(C[C@H](Nc2ccccc2C(=O)c2ccccc2)C(=O)O)cc1`, the AC50 is 25 µM (active).

Consider `O=C(N[C@@H](Cc1ccccc1)[C@@H](O)C(=O)N1C[C@@H](O)[C@@H](O)C1)c1cc2cc(Cl)ccc2[nH]1`, for which the outcome was inactive.

As for `Cc1c(C)c2c(c(C)c1O)CCC(C)(COc1ccc(CC3SC(=O)NC3=O)cc1)O2` (stereo not given), the AC50 was 25 µM (active).

For the compound `O=C(O)c1cccc(C[C@@H]2COc3ccc(OCc4nc5cc(F)ccc5s4)cc3[C@@H]2O)c1`, the AC50 is 17.8 µM (active).

As to `O=C(O)Cc1cc(I)c(Oc2cc(I)c(O)c(I)c2)c(I)c1`, the call was inactive.

On to `CN(Cc1cnc2nc(N)nc(N)c2n1)c1ccc(C(=O)N[C@@H](CCC(=O)O)C(=O)O)cc1`, for which the compound was classed as inactive.

As for `O=C(c1ccc(O)cc1O)c1ccc(O)cc1O`, the AC50 is 12.9 µM (active).

On to `CC(Cc1ccc(C(C)(C)C)cc1)CN1C[C@@H](C)O[C@@H](C)C1` (stereo not given in full), for which the AC50 was 14.1 µM (active).

Regarding `CS(=O)(=O)OCCCCOS(C)(=O)=O`, the outcome was inactive.

On to `c1ccc(C(O[C@@H]2CCCN(CCc3ccc4c(c3)OCO4)C2)c2ccccc2)cc1`, for which the AC50 was 14.9 µM (active).

Turning to `COC(=O)c1ccc(C(=O)OC)cc1`, the AC50 was 25 µM (active).

With `CCOC(=O)[C@H](C)Oc1ccc(Oc2nc3ccc(Cl)cc3o2)cc1`, the AC50 is 1.57 µM (active).

`Cc1ccc(C)c(C)c1`: the compound was classed as inactive.

Regarding `Cc1ccc([N+](=O)[O-])cc1N`, the AC50 is 14.7 µM (active).

Consider `O=C(O)c1ccccc1C(c1ccc(O)cc1)c1ccc(O)cc1`, for which the outcome was inactive.

For the compound `CC/C(=C\C(=N/O)C(N)=O)C(C)[N+](=O)[O-]` (stereo not given), the AC50 was 37.8 µM (active).

Turning to `CCOC(=O)C(C)Oc1ccc(Oc2nc3ccc(Cl)cc3o2)cc1` (stereo not given), the result was inactive.

With `O=C(O)c1ccccc1`, the outcome was inactive.

Turning to `CCCCCCCCCCCC[N+](C)(C)C`, the AC50 is 9.12 µM (active).

As to `CCOC(=O)c1ccc(O)cc1`, the compound was called inactive.

Turning to `c1ccc2ncccc2c1`, the outcome was inactive.

Regarding `O=C1c2ccccc2C(=O)N1CCc1noc(-c2ccc(CN3CCCCCC3)s2)n1`, the AC50 was 12.5 µM (active).

Consider `O=C(O)c1cccc(N(Cc2cccnc2)c2ccc(OC(F)F)c(OC(F)F)c2)c1`, for which the result was inactive.

As to `CCc1ccc(CCOc2ccc(CC3SC(=O)NC3=O)cc2)nc1` (stereo not given), the AC50 was 6 µM (active).

Consider `CCCOC(=O)c1cc(O)c(O)c(O)c1`, for which the call was inactive.

As to `O=C(O)c1cccnc1`, the result was inactive.

For `CCCCC(CC)CN1C(=O)C2C3C=CC(C3)C2C1=O` (stereo not given), the compound was called inactive.

Consider `N[C@@H](Cc1cc(I)c(Oc2ccc(O)c(I)c2)c(I)c1)C(=O)O`, for which the compound was classed as inactive.

As to `CN(C)C(=O)Nc1ccc(Cl)c(Cl)c1`, the compound was called inactive.

As to `Oc1ccc(C(c2ccc(O)cc2)C(Cl)(Cl)Cl)cc1`, the result was inactive.

For `Nc1ccc(Nc2ccccc2)cc1`, the AC50 is 10.4 µM (active).

Turning to `CCc1cc(SCc2sc(-c3ccc(C(F)(F)F)cc3)nc2CN2CCN(c3ccc(OC)cc3)CC2)ccc1OCC(=O)O`, the AC50 is 15 µM (active).

`O=[N+]([O-])c1ccc(O)cc1`: the AC50 was 18.1 µM (active).

For `N#CSCSc1nc2ccccc2s1`, the compound was classed as inactive.

Take `NC(=O)N(O)[C@@H]1COc2cc(OCc3ccccc3)ccc21`: the AC50 is 12.2 µM (active).

As to `COc1ccc([N+](=O)[O-])cc1N`, the AC50 was 25 µM (active).

For the compound `Fc1ccccc1[C@@H](F)COC1CCC(Nc2ncnc3[nH]ncc23)CC1` (stereo not given in full), the AC50 is 18.6 µM (active).

`COc1cccc(-c2ccc(/C=C\CN3CCCCCC3)cc2Cl)c1`: the AC50 was 27.7 µM (active).

As for `c1ccc2n[nH]nc2c1`, the AC50 is 25 µM (active) and the outcome was inactive.

Source of the values: PubChem BioAssay (EPA / NIEHS).
